In ChEMBL document CHEMBL1961873, “Compounds: GSK PKIS; Assays: Nanosyn kinase panel” (2012):

Target: Rho-associated protein kinase 2 (Homo sapiens) (UniProt O75116)
Conditions: at 0.1 µM

Rho-associated protein kinase 2 (Homo sapiens), sequence (O75116 whole entry, looked up): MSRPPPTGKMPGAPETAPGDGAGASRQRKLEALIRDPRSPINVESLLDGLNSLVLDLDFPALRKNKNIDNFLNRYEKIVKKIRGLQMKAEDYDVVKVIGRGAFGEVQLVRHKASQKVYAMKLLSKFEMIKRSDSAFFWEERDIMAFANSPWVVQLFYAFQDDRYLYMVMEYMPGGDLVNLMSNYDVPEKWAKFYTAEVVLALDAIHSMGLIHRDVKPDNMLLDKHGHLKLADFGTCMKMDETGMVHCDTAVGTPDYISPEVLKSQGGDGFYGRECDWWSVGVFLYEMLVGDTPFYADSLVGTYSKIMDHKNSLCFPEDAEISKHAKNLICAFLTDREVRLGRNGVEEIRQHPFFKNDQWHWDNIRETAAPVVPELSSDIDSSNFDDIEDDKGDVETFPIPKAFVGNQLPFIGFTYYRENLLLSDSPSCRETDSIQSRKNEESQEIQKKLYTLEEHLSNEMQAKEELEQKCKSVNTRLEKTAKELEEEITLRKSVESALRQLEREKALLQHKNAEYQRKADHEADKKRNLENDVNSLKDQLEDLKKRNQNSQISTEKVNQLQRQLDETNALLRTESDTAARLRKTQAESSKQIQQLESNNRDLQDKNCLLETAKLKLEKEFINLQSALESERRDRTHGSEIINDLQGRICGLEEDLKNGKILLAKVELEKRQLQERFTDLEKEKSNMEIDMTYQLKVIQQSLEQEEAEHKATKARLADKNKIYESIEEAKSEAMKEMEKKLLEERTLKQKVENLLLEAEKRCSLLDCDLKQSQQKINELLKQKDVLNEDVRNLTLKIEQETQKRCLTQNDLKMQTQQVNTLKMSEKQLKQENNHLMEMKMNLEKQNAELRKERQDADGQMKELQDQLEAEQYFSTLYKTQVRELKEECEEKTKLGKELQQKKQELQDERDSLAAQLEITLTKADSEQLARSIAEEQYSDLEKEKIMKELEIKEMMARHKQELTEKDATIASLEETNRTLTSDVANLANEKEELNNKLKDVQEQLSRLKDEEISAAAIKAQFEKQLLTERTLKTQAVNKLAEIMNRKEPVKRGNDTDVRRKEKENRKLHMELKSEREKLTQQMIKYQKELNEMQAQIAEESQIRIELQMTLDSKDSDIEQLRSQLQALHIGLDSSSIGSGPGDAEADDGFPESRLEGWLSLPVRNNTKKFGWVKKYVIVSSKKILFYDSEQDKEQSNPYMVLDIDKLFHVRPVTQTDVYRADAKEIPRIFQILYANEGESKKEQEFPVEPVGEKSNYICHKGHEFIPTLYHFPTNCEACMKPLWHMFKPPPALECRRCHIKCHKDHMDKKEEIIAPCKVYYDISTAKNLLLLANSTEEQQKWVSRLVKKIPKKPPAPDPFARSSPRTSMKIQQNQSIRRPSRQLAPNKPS

SMILES	inhibition
NC(=O)Cc1ccccc1Oc1nccc(-c2c(-c3ccc(F)cc3)ncn2C2CCNCC2)n1	-0.06%
C[C@@H](Oc1cc(-n2cnc3ccc(OC4CCN(C)CC4)cc32)sc1C(N)=O)c1ccccc1Cl	1.57%
NS(=O)(=O)c1ccc(N/N=C2\C(=O)Nc3ccc(-c4cnco4)cc32)cc1	16.3%
NS(=O)(=O)c1ccc(Nc2cc(-c3ccc(O)c(F)c3)n[nH]2)cc1	-1.97%
CCS(=O)(=O)c1ccc(OC)c(Nc2ncc(-c3ccccc3Cl)o2)c1	1.15%
COc1cc(Nc2ncc3c(C)nc(-c4cccc(C(F)(F)F)c4)n3n2)cc(OC)c1OC	2.6%
Cc1ccc(C(=O)NC2CCC2)cc1-c1ccc(C(=O)NCC2CC2)cc1	1.03%
C[C@@H](Oc1cc(-n2cnc3ccc(OCC4CCN(C)CC4)cc32)sc1C(N)=O)c1ccccc1Cl	3.44%
Fc1ccc(-c2ncn(C3CCNCC3)c2-c2ccnc(Oc3ccc4c(c3)OCO4)n2)cc1	4.88%
CCS(=O)(=O)c1ccc(OC)c(Nc2ncc(-c3cccc(-c4ccccc4F)c3)o2)c1	1.1%
CN(c1ccc(NC(=O)Nc2c(Cl)cccc2Cl)cc1)c1ccnc(Nc2cccc(CS(C)(=O)=O)c2)n1	3.46%
O=C(NCC1CC1)c1ccc(-c2cccc(C(=O)NC3CC3)c2)cc1	2.43%
COc1ccc2cc(-c3c(-c4ccncc4)nc(-c4ccc(S(C)(=O)=O)cc4C)n3C)ccc2c1	10.5%
NC(=O)c1ccc(Oc2nccc(-c3c(-c4ccc(F)cc4)ncn3C3CCNCC3)n2)cc1	3.87%
Nc1nccc(-c2c(-c3ccc(F)cc3)ncn2C2CCC(O)CC2)n1 (stereo not drawn)	-1.47%
COc1cc2ncn(-c3cc(OCCc4ccccc4)c(C(N)=O)s3)c2cc1OC	0.94%
Cc1ccc(NC(=O)c2ccoc2)cc1-c1ccc(C(=O)NCC2CC2)cc1	0.78%

SMILES	inhibition
COc1cc(Nc2ncc(-c3ccccc3)o2)cc(OC)c1OC	-0.74%
O=C(Nc1n[nH]c2nc(-c3ccc(O)cc3)c(Br)cc12)C1CC1	4.18%
CCc1nccc2c1nc(-c1nonc1N)n2CC	1.91%
COc1ccc(C2=C(N3CCc4ccccc43)C(=O)NC2=O)cc1	2.97%
COc1ccc(-c2ccc3c(NC(=O)C4CC4)n[nH]c3n2)cc1	1.6%
COc1cc2ncn(-c3cc(OCc4ccccc4C(F)(F)F)c(C(C)=O)s3)c2cc1OC	1.87%
Fc1ccc(-c2ncn(C3CCNCC3)c2-c2ccnc(Oc3ccc(Oc4ccccc4)cc3)n2)cc1	2.53%
COc1cc2ncn(-c3cc(OCc4cccs4)c(C(N)=O)s3)c2cc1OC	3.91%
O=C(Nc1ccc(Oc2ccc3[nH]c(NC(=O)c4ccccc4)nc3c2)cc1)Nc1cc(C(F)(F)F)ccc1F	3.35%
Fc1ccc(-c2nc3n(c2-c2ccncc2)CCS3)cc1	2.98%
Fc1ccc(-c2ncn(C3CCNCC3)c2-c2ccnc(Oc3ccc(F)c(F)c3)n2)cc1	1.74%
COc1cccc(/C=N/Nc2ncnc3c2cnn3-c2cccc(OC)c2)c1	2.65%
C/C(Nc1ccc(S(N)(=O)=O)cc1)=C1/C(=O)Nc2ccccc21	2.95%
NS(=O)(=O)c1ccc(N/N=C2\C(=O)Nc3ccc(C(=O)NCCCn4ccnc4)cc32)cc1	5.67%
CN(C)CCOc1ccc(-c2cc(-c3ccc4c(c3)CCC4=NO)c(-c3ccncc3)o2)cc1	-2.12%
COc1ccc2cc(-c3c(-c4ccncc4)nc(-c4ccc([S+](C)[O-])cc4C)n3C)ccc2c1 (stereo not drawn)	-0.57%
FC(F)(F)c1cccc(Nc2nccc(-c3cnn4nc(-c5ccccc5)ccc34)n2)c1	1.21%

Target: Rho-associated protein kinase 2 (Homo sapiens) (UniProt O75116)
Conditions: at 1 µM

SMILES	inhibition
NC(=O)Cc1ccccc1Oc1nccc(-c2c(-c3ccc(F)cc3)ncn2C2CCNCC2)n1	0.19%
C[C@@H](Oc1cc(-n2cnc3ccc(OC4CCN(C)CC4)cc32)sc1C(N)=O)c1ccccc1Cl	5.08%
NS(=O)(=O)c1ccc(N/N=C2\C(=O)Nc3ccc(-c4cnco4)cc32)cc1	58.3%
NS(=O)(=O)c1ccc(Nc2cc(-c3ccc(O)c(F)c3)n[nH]2)cc1	3.32%
CCS(=O)(=O)c1ccc(OC)c(Nc2ncc(-c3ccccc3Cl)o2)c1	2.53%
COc1cc(Nc2ncc3c(C)nc(-c4cccc(C(F)(F)F)c4)n3n2)cc(OC)c1OC	8.14%
Cc1ccc(C(=O)NC2CCC2)cc1-c1ccc(C(=O)NCC2CC2)cc1	-0.46%
C[C@@H](Oc1cc(-n2cnc3ccc(OCC4CCN(C)CC4)cc32)sc1C(N)=O)c1ccccc1Cl	9.54%
Fc1ccc(-c2ncn(C3CCNCC3)c2-c2ccnc(Oc3ccc4c(c3)OCO4)n2)cc1	8.46%
CCS(=O)(=O)c1ccc(OC)c(Nc2ncc(-c3cccc(-c4ccccc4F)c3)o2)c1	1%
CN(c1ccc(NC(=O)Nc2c(Cl)cccc2Cl)cc1)c1ccnc(Nc2cccc(CS(C)(=O)=O)c2)n1	9.15%
O=C(NCC1CC1)c1ccc(-c2cccc(C(=O)NC3CC3)c2)cc1	1.11%
COc1ccc2cc(-c3c(-c4ccncc4)nc(-c4ccc(S(C)(=O)=O)cc4C)n3C)ccc2c1	12.3%
NC(=O)c1ccc(Oc2nccc(-c3c(-c4ccc(F)cc4)ncn3C3CCNCC3)n2)cc1	4.42%
Nc1nccc(-c2c(-c3ccc(F)cc3)ncn2C2CCC(O)CC2)n1 (stereo not drawn)	-1.96%
COc1cc2ncn(-c3cc(OCCc4ccccc4)c(C(N)=O)s3)c2cc1OC	-1.5%
Cc1ccc(NC(=O)c2ccoc2)cc1-c1ccc(C(=O)NCC2CC2)cc1	-1.14%

SMILES	inhibition
COc1cc(Nc2ncc(-c3ccccc3)o2)cc(OC)c1OC	3.74%
O=C(Nc1n[nH]c2nc(-c3ccc(O)cc3)c(Br)cc12)C1CC1	6.43%
CCc1nccc2c1nc(-c1nonc1N)n2CC	17%
COc1ccc(C2=C(N3CCc4ccccc43)C(=O)NC2=O)cc1	3.17%
COc1ccc(-c2ccc3c(NC(=O)C4CC4)n[nH]c3n2)cc1	3.71%
COc1cc2ncn(-c3cc(OCc4ccccc4C(F)(F)F)c(C(C)=O)s3)c2cc1OC	2.95%
Fc1ccc(-c2ncn(C3CCNCC3)c2-c2ccnc(Oc3ccc(Oc4ccccc4)cc3)n2)cc1	3.69%
COc1cc2ncn(-c3cc(OCc4cccs4)c(C(N)=O)s3)c2cc1OC	11.3%
O=C(Nc1ccc(Oc2ccc3[nH]c(NC(=O)c4ccccc4)nc3c2)cc1)Nc1cc(C(F)(F)F)ccc1F	8.83%
Fc1ccc(-c2nc3n(c2-c2ccncc2)CCS3)cc1	5.06%
Fc1ccc(-c2ncn(C3CCNCC3)c2-c2ccnc(Oc3ccc(F)c(F)c3)n2)cc1	5.45%
COc1cccc(/C=N/Nc2ncnc3c2cnn3-c2cccc(OC)c2)c1	3.61%
C/C(Nc1ccc(S(N)(=O)=O)cc1)=C1/C(=O)Nc2ccccc21	9.54%
NS(=O)(=O)c1ccc(N/N=C2\C(=O)Nc3ccc(C(=O)NCCCn4ccnc4)cc32)cc1	25.4%
CN(C)CCOc1ccc(-c2cc(-c3ccc4c(c3)CCC4=NO)c(-c3ccncc3)o2)cc1	-0.39%
COc1ccc2cc(-c3c(-c4ccncc4)nc(-c4ccc([S+](C)[O-])cc4C)n3C)ccc2c1 (stereo not drawn)	-0.64%
FC(F)(F)c1cccc(Nc2nccc(-c3cnn4nc(-c5ccccc5)ccc34)n2)c1	0.98%
